PubChem BioAssay (EPA / NIEHS)
Records with an inconclusive call do not appear. Calls of active or inactive are those of the source. How the source made its calls, unless noted: active means hit-call score of the fitted dose curve at least 0.9, where 1 is the maximum; inactive means score below 0.9.

What was measured:
[1] = read-out: Monocyte Chemoattractant Protein-1 (MCP1), CCL2 (gene 6347); assay: BSK_LPS_MCP1: BioMAP Diversity Plus: LPS Assay for Monocyte Chemoattractant Protein-1 (MCP1) Biomarker Activity (AID 2283081); settings: primary human HUVEC with PBMC; actives raise or lower the signal;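 on AC50: co-culture stimulated with LPS; secreted MCP-1 protein quantified by ELISA in culture supernatant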
Procedure, shortened: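 Values derive from bidirectional fitting against DMSO of ELISA-measured MCP-1 in a human primary endothelial and mononuclear cell co-culture, 24 h after chemical addition under LPS activation.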

[2] = BSK_LPS_PGE2: BioMAP Diversity Plus: LPS Assay for Prostaglandin E2 (PGE2) Biomarker Activity (AID 2283082); settings: primary human HUVEC with PBMC; actives raise or lower the signal;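 on AC50: secreted prostaglandin E2 measured by ELISA in LPS-stimulated co-culture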
Procedure, shortened: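 LPS-activated HUVEC/PBMC co-culture; cmpd dosed, 24 h; PGE2 by ELISA; bidirectional fit vs DMSO; SRB (0.1%, TCA-fixed, 560 nm) in parallel plates for overt cytotox.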

[3] = read-out: Macrophage colony-stimulating factor (MCSF), CSF1 (gene 1435); assay: BSK_LPS_MCSF: BioMAP Diversity Plus: LPS Assay for Macrophage colony-stimulating factor (MCSF) Biomarker Activity (AID 2283083); settings: primary human HUVEC with PBMC; actives raise or lower the signal
Procedure, shortened: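 Bidirectional fit versus DMSO of ELISA-measured M-CSF in co-cultured human umbilical vein endothelial cells and PBMC, sampled 24 h after dosing.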

[4] = read-out: Tissue Factor, F3 (gene 2152); assay: BSK_LPS_TissueFactor: BioMAP Diversity Plus: LPS Assay for Tissue Factor Biomarker Activity (AID 2283084); settings: primary human HUVEC with PBMC; actives raise or lower the signal
Procedure, shortened: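 Read-out: CD142 ELISA, 24 h. System: LPS-driven human endothelial/PBMC co-culture. Analysis: up- or down-signal fitted against DMSO.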

[5] = read-out: Tumor necrosis factor (Homo sapiens) (UniProt P01375); assay: BSK_LPS_TNFa: BioMAP Diversity Plus: LPS Assay for Tumour Necrosis Factor alpha (TNFa) Biomarker Activity (AID 2283085); settings: primary human HUVEC with PBMC; actives raise or lower the signal
Procedure, shortened: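 Read-out is ELISA of TNFa in primary human endothelial cell–PBMC co-cultures at 24 h after compound. Activity in either direction was fitted against DMSO.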

[6] = read-out: Vascular cell adhesion molecule 1 (VCAM1), VCAM1 (gene 7412); assay: BSK_LPS_VCAM1: BioMAP Diversity Plus: LPS Assay for Vascular cell adhesion molecule 1 (VCAM1) Biomarker Activity (AID 2283086); settings: primary human HUVEC with PBMC; actives raise or lower the signal
Procedure, shortened: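 HUVEC + PBMC co-culture, LPS system; compound 24 h; VCAM-1 by ELISA; bidirectional fit vs DMSO control; parallel SRB (0.1%, TCA-fixed, 560 nm) for cytotoxicity.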

[7] = read-out: CD40, CD40 (gene 958); assay: BSK_SAg_CD40: BioMAP Diversity Plus: SAg Assay for CD40 Biomarker Activity (AID 2283088); settings: primary human HUVEC with PBMC; actives raise or lower the signal
Procedure, shortened: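 Endpoint derived by fitting increases or decreases versus DMSO controls. CD40 is detected by fluorescence ELISA in a human vascular co-culture of endothelium and PBMC at 24 h.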

[8] = read-out: Monocyte Chemoattractant Protein-1 (MCP1), CCL2 (gene 6347); assay: BSK_SAg_MCP1: BioMAP Diversity Plus: SAg Assay for Monocyte Chemoattractant Protein-1 (MCP1) Biomarker Activity (AID 2283090); settings: primary human HUVEC with PBMC; actives raise or lower the signal
Procedure, shortened: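 MCP-1 levels in the endothelial–PBMC SAg co-culture were quantified by ELISA at 24 h post-dosing; both increases and decreases versus DMSO scored. Cytotoxicity monitored by SRB total protein in parallel cultures.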

[9] = BSK_SAg_PBMCCytotoxicity: PBMC Cytotoxicity Assessment in the BioMAP Diversity Plus: SAg Assay (AID 2283093); settings: primary human HUVEC with PBMC;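 further: PBMC viability measured as Alamar Blue reduction fluorescence at 546/580 nm; fitted both ways against DMSO so a hit may be loss or gain of signal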;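 on AC50: PBMC superantigen activated with SEB plus TSST-1 one hour after compound addition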
Procedure, shortened: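 HUVEC/PBMC co-culture; PBMC exposed to chemical 1 h before SEB and TSST-1 activation (20 ng/mL each), incubated 90 h, then Alamar Blue 6 h, fluorescence 546/580 nm. Bidirectional fit versus DMSO baseline.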

[10] = read-out: Interleukin-8 (IL8), CXCL8 (gene 3576); assay: BSK_SAg_IL8: BioMAP Diversity Plus: SAg Assay for Interleukin-8 (IL8) Biomarker Activity (AID 2283094); settings: primary human HUVEC with PBMC; actives raise or lower the signal
Procedure, shortened: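 ELISA read-out of IL-8 in a primary human vascular co-culture (umbilical vein endothelium plus PBMC), taken 24 h after compound addition. Values derive from bidirectional fits against DMSO negative controls.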

[11] = BSK_SAg_Proliferation: Cell Proliferation Assessment in the BioMAP Diversity Plus: SAg Assay (AID 2283095); settings: primary human HUVEC with PBMC;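 further: relative cell number as total protein by SRB absorbance in sub-confluent culture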
Procedure, shortened: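 Cells (endothelium plus PBMC, human primary) were dosed with chemical, cultured 96 h, fixed in 10% TCA and stained with 0.1% SRB. Absorbance at 560 nm gave relative protein, fitted bidirectionally relative to DMSO.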

[12] = BSK_SAg_SRB: Viability Assessment in the BioMAP Diversity Plus: SAg Assay (AID 2283096); settings: primary human HUVEC with PBMC;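 further: cells read one day after compound addition; hits may be either gain or loss of signal compared with DMSO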
Procedure, shortened: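 Human umbilical vein endothelial cells co-cultured with PBMC, read 24 h after compound dosing. Total protein measured by sulforhodamine B staining (0.1% SRB after 10% TCA fixation, absorbance 560 nm); bidirectional fit versus DMSO baseline.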

[13] = read-out: CD38, CD38 (gene 952); assay: BSK_SAg_CD38: BioMAP Diversity Plus: SAg Assay for CD38 Biomarker Activity (AID 2283087); settings: primary human HUVEC with PBMC; actives raise or lower the signal
Procedure, shortened: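 Human HUVEC plus PBMC co-culture stimulated with superantigen; CD38 measured by ELISA 24 h after chemical dosing. Fluorescence read-out, bidirectional fit against DMSO; cytotoxicity tracked in parallel by SRB and Alamar Blue.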

[14] = read-out: Monokine induced gamma interferon (MIG), CXCL9 (gene 4283); assay: BSK_SAg_MIG: BioMAP Diversity Plus: SAg Assay for Monokine induced gamma interferon (MIG) Biomarker Activity (AID 2283092); settings: primary human HUVEC with PBMC; actives raise or lower the signal
Procedure, shortened: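 Measures CXCL9 protein by ELISA in a human vascular primary-cell co-culture (umbilical vein endothelium with PBMC) 24 h after chemical addition. Activity is scored up or down from the DMSO control.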

[15] = biological target: human CYP1A1, CYP1A1 (gene 1543) (UniProt P04798); assay: NVS_ADME_hCYP1A1: NovaScreen (NVS) CYP450-related Enzyme Activity (ADME) Assay for human CYP1A1 (AID 2283100; active means hit-call score of the fitted dose curve at least 0.9, where 1 is the maximum)
Procedure, shortened: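 Inhibition of recombinant CYP1A1 turnover was assessed fluorometrically in a biochemical format 1 h after compound exposure. Testing began at 10 uM in duplicate and progressed to concentration series reaching 20 uM, with on-plate positive and negative controls.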

[16] = biological target: human CYP2B6, CYP2B6 (gene 1555) (UniProt P20813); assay: NVS_ADME_hCYP2B6: NovaScreen (NVS) CYP450-related Enzyme Activity (ADME) Assay for human CYP2B6 (AID 2283101; active means hit-call score of the fitted dose curve at least 0.9, where 1 is the maximum)
Procedure, shortened: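 Recombinant protein, specific fluorescent substrate, read at 1 h post-dosing. Primary: single 10 uM, duplicate; follow-up: concentration series. Activity = signal loss vs acetonitrile baseline, with positive and negative controls on every plate.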

[17] = read-out: E-selectin (Homo sapiens) (UniProt P16581); assay: BSK_SAg_Eselectin: BioMAP Diversity Plus: SAg Assay for Eselectin Biomarker Activity (AID 2283091); settings: primary human HUVEC with PBMC; actives raise or lower the signal
Procedure, shortened: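 Endpoint values derive from bidirectional fitting relative to DMSO, using ELISA-measured E-selectin in a human vascular co-culture (umbilical vein endothelium plus PBMC) sampled 24 h after dosing.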

[18] = read-out: CD69, CD69 (gene 969); assay: BSK_SAg_CD69: BioMAP Diversity Plus: SAg Assay for CD69 Biomarker Activity (AID 2283089); settings: primary human HUVEC with PBMC; actives raise or lower the signal
Procedure, shortened: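 Endothelial/PBMC co-culture; chemical added; 24 h incubation; CD69 ELISA with fluorescence detection; bidirectional fit vs DMSO.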

Tumor necrosis factor (Homo sapiens), sequence (P01375 whole entry, looked up): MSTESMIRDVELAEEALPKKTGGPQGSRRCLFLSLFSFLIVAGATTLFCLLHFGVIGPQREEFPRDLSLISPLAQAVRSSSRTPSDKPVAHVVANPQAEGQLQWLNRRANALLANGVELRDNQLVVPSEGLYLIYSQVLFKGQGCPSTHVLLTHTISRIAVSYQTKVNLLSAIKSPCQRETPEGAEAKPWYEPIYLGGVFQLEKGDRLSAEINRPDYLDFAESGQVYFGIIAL
E-selectin (Homo sapiens), sequence (P16581 whole entry, looked up): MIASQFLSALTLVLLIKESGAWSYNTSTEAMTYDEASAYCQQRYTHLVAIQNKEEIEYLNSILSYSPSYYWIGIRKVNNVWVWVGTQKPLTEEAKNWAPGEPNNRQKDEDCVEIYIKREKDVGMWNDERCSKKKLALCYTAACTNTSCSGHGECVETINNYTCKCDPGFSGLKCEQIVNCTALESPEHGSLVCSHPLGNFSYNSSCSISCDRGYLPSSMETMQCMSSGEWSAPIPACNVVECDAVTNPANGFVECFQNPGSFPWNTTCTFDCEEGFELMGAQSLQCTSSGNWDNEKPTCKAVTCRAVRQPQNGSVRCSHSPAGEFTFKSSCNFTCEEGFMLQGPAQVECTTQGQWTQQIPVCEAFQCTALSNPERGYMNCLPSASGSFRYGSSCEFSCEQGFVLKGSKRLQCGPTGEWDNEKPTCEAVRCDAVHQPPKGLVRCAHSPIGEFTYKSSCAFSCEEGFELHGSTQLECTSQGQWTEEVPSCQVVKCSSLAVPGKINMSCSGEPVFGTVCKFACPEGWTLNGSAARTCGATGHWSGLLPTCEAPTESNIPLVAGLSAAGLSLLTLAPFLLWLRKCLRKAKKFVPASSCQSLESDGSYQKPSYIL
human CYP2B6, CYP2B6 (gene 1555), sequence (P20813 whole entry, looked up): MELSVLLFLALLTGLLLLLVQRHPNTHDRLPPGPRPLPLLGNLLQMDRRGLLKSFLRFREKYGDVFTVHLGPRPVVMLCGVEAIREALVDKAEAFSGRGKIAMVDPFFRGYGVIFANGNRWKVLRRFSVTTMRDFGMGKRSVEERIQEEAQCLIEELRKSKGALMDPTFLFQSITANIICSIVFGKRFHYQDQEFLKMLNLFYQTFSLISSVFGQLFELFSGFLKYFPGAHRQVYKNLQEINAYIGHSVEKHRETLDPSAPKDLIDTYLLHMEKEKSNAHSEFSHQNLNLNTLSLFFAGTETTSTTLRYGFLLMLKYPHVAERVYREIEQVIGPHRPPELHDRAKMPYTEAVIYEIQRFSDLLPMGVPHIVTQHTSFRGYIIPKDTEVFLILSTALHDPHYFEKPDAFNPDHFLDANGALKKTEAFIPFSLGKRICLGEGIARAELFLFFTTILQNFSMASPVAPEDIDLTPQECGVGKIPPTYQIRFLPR
human CYP1A1, CYP1A1 (gene 1543), sequence (P04798 whole entry, looked up): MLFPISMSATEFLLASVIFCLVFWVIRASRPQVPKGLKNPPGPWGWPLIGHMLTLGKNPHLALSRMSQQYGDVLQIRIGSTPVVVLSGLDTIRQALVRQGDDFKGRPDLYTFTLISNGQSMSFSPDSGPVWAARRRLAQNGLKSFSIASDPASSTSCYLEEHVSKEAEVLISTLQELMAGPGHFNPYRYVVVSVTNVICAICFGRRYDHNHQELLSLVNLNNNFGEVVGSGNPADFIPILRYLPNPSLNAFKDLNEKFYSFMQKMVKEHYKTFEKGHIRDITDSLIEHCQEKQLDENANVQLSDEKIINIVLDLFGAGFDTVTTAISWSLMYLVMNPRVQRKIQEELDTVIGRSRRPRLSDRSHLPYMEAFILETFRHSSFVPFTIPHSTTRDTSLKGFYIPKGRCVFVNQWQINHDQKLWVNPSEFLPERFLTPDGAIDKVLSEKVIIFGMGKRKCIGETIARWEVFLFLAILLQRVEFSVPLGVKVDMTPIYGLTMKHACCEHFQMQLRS

Clc1ccc(C(c2ccc(Cl)cc2)C(Cl)(Cl)Cl)cc1
AC50 [1]: 33100 nM (active)
outcome [2]: inactive
AC50 [3]: 19500 nM (active)
AC50 [4]: 38700 nM (active)
AC50 [5]: 24800 nM (active)
AC50 [6]: 28700 nM (active)
AC50 [7]: 23200 nM (active)
AC50 [8]: 30000 nM (active)
AC50 [9]: 15500 nM (active)
AC50 [10]: 17000 nM (active)
AC50 [11]: 12700 nM (active)
AC50 [12]: 21600 nM (active)

CCC[CH2][Sn]([Cl])([CH2]CCC)[CH2]CCC
AC50 [1]: 148 nM (active)
outcome [2]: inactive
AC50 [3]: 615 nM (active)
AC50 [4]: 148 nM (active)
AC50 [5]: 248 nM (active)
AC50 [6]: 148 nM (active)
AC50 [13]: 248 nM (active)
AC50 [7]: 148 nM (active)
AC50 [8]: 148 nM (active)
AC50 [9]: 148 nM (active)
AC50 [10]: 148 nM (active)
AC50 [11]: 148 nM (active)
AC50 [12]: 148 nM (active)

Nc1ccc(Oc2ccc(N)cc2)cc1
outcome [1]: inactive
AC50 [2]: 12700 nM (active)
outcome [3]: inactive
outcome [4]: inactive
outcome [5]: inactive
outcome [6]: inactive
outcome [13]: inactive
outcome [7]: inactive
outcome [8]: inactive
outcome [14]: inactive
outcome [9]: inactive
outcome [10]: inactive
outcome [11]: inactive
outcome [12]: inactive
outcome [15]: inactive
AC50 [16]: 2570 nM (active)

ClCCOCCCl
outcome [1]: inactive
outcome [2]: inactive
outcome [3]: inactive
outcome [4]: inactive
outcome [5]: inactive
outcome [6]: inactive
outcome [13]: inactive
outcome [7]: inactive
outcome [8]: inactive
outcome [17]: inactive
outcome [9]: inactive
outcome [10]: inactive
outcome [11]: inactive
outcome [12]: inactive

CC(C)(C)OOC(=O)c1ccccc1
outcome [1]: inactive
outcome [2]: inactive
outcome [3]: inactive
outcome [4]: inactive
outcome [5]: inactive
outcome [6]: inactive
outcome [13]: inactive
outcome [18]: inactive
outcome [8]: inactive
outcome [17]: inactive
outcome [14]: inactive
outcome [9]: inactive
outcome [10]: inactive
outcome [11]: inactive
outcome [12]: inactive

CC(O)CCO (centres undefined)
outcome [1]: inactive
outcome [2]: inactive
outcome [3]: inactive
outcome [4]: inactive
outcome [5]: inactive
outcome [6]: inactive
outcome [13]: inactive
outcome [7]: inactive
outcome [8]: inactive
outcome [14]: inactive
outcome [9]: inactive
outcome [10]: inactive
outcome [11]: inactive
outcome [12]: inactive
